Wnt act: activates Wnt/beta-catenin signaling in a reporter cell assay | activation, % at 9.35 µM | AID 743398 | actives 1.2% (n = 300,000) | activator, plate reader; in the data active = activation above about 30%, passing the limit was not always enough; inconclusive = no clear call, values can overlap the other calls
esBAF inh: blocks esBAF chromatin remodeling in mouse ES cells; Bmi1-luciferase knock-in reporter, 24 h; 100% = twice the neutral-well signal; reporter increase, % at 12.5 µM; actives 2% (n = 350,000); AID 602393; in the data active = activation above about 40%; inconclusive = no clear call, values can overlap the other calls;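 also: a rise in the Bmi1 reporter signal indicates esBAF inhibition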
MITF TRPM1 HTS: increases MITF-driven TRPM1 promoter luciferase signal; AID 588334; actives 0.75% (n = 300,000); SK-MEL-5 TRPM1-promoter luciferase, 24 h; % of positive control, neutral wells = 0; activation, % at 12.5 µM;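 active = mean activation of at least 80% with every replicate also reaching 80%; inconclusive = mean reaches 80% but some replicate falls short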
HIV Env fusion: blocks HIV Env-driven cell-cell fusion | HeLa-JRFL Env/CEM21 cell fusion, luciferase | inhibition, % at 12.3 µM | actives 1.1% (n = 360,000) | AID 651610;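 active = mean replicate inhibition score of at least 50 and every replicate individually at or above 50; inconclusive = only one of the two criteria met; inactive = mean below 50 and not all replicates reaching 50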
miR-122 sensor: miR-122 inhibition in Huh7 cells; Huh7 miR-122 Renilla luciferase sensor, 48 h; neutral wells = 0, positive control = 100; activation (reporter increase), % at 12.5 µM; actives 0.3% (n = 340,000); AID 602342;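 active = mean replicate activation score at least 90 and every replicate individually at or above 90; inconclusive = only one of the two criteria met; inactive = neither criterion met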;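 also: higher luciferase means less miR-122 activity so hits act as miR-122 inhibitors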
Hits are given with their value; [ ] = remark or other dose. An excerpt weighted towards active compounds, which were near 3.4% of everything screened.

For CC(C)(C)N1C(=O)[C@H]2[C@@H](c3ccc(Br)cc3)N3C(=O)N(c4cccc(F)c4)C(=O)[C@@]3(Cc3ccccc3)[C@H]2C1=O the results were Wnt act inactive, esBAF inh inactive, MITF TRPM1 HTS inactive and HIV Env fusion inconclusive.
O=C(CSC1=NS(=O)(=O)c2ccccc21)Nc1ccccc1 was read as Wnt act inactive, esBAF inh 50, MITF TRPM1 HTS inactive, HIV Env fusion inactive and miR-122 sensor inactive.
For CN(C)CC(=O)Nc1ccc2c(c1)[C@@H]1C[C@H](CC(=O)N3CCOCC3)O[C@H](CO)[C@@H]1O2 the results were esBAF inh inactive, HIV Env fusion inactive and miR-122 sensor inactive.
Screening NC1=NC(=Nc2ccc(Cl)cc2)c2ccccc21 returned Wnt act inactive, MITF TRPM1 HTS inactive, HIV Env fusion inactive and miR-122 sensor inactive.
Screening Cc1cccc(COC[C@H](CC(C)C)N2CCN(C(=O)c3ccc(C(C)(C)C)cc3)CCC2=O)c1 returned Wnt act inactive and HIV Env fusion inactive.
O=C(C[C@@H]1CC[C@H](NC(=O)c2ccc3c(c2)OCO3)[C@@H](CO)O1)NC1Cc2ccccc2C1 was read as esBAF inh inactive, HIV Env fusion inactive and miR-122 sensor inactive.
`CC(=O)Nc1cccc(-c2nc3ccccc3o2)c1` gave Wnt act inactive, esBAF inh inactive and HIV Env fusion inactive.
Screening C[C@H]1CN([C@@H](C)CO)C(=O)c2cc(Br)cnc2O[C@@H]1CN(C)Cc1ccccn1 returned esBAF inh inactive, HIV Env fusion inactive and miR-122 sensor inactive.
N#C[C@@H]1[C@H](c2ccc(C3=CCCCC3)cc2)[C@H](CO)N1C(=O)Nc1ccccc1F was read as esBAF inh inactive and HIV Env fusion inactive.
For O=C1C[C@@H]2C(=O)N(c3ccccc3)C(=O)[C@@H]2[C@@H]2CN(S(=O)(=O)c3ccccc3)[C@@H](c3ccccc3)[C@H]12 the results were Wnt act inactive, esBAF inh inactive and miR-122 sensor inactive.
C=CCNC(=O)C1CCN(c2nc(C)cc(-c3ccccc3)n2)CC1 was read as Wnt act inactive, esBAF inh 56, MITF TRPM1 HTS inactive and miR-122 sensor inactive.
`O=C(CC1CC1)Nc1ccc2c(c1)[C@@H]1C[C@@H](CC(=O)N3CCc4ccccc4C3)O[C@@H](CO)[C@@H]1O2` gave esBAF inh inactive and miR-122 sensor inactive.
O=C(C[C@H]1C[C@@H]2c3cc(NS(=O)(=O)c4ccc(F)cc4)ccc3O[C@@H]2[C@H](CO)O1)NCCc1ccccc1 was read as esBAF inh inactive, HIV Env fusion 75.1[16.7 µM] and miR-122 sensor inactive.
CC(C)CC1NC(=O)N(CC(=O)c2ccc3c(c2)OCCO3)C1=O (stereo unspecified) was read as Wnt act 33.1, esBAF inh inactive, HIV Env fusion inactive and miR-122 sensor inactive.
`O=C(c1nnc(-c2ccncc2)o1)c1ccccc1Cl` gave Wnt act 35.1, esBAF inh inactive, MITF TRPM1 HTS inactive and HIV Env fusion inactive.
For C[C@@H]1CCCCO[C@H](CN(C)C(=O)C2CCCCC2)[C@@H](C)CN([C@@H](C)CO)C(=O)c2cc(NC(=O)c3ccccc3)ccc2O1 the results were esBAF inh inactive, HIV Env fusion inactive and miR-122 sensor inactive.
Screening COc1ccc(C(=O)c2ccc(Br)cc2)cc1 returned Wnt act inactive, esBAF inh 55, MITF TRPM1 HTS inactive, HIV Env fusion inactive and miR-122 sensor inactive.
Screening c1ccc(C2OCC3(CO2)COC(c2ccccc2)OC3)cc1 (stereo unspecified) returned Wnt act inactive, esBAF inh inactive, HIV Env fusion inactive and miR-122 sensor inactive.
COc1ccccc1NS(=O)(=O)c1cc(NC(=O)CCC(=O)c2cccs2)ccc1Cl was read as Wnt act inactive, MITF TRPM1 HTS inactive and miR-122 sensor 108.
CC(NC(=O)CSc1nc2sc3c(c2c(=O)n1-c1ccccc1)CCCC3)c1ccccc1 (stereo unspecified) was read as esBAF inh inactive, MITF TRPM1 HTS inactive, HIV Env fusion 103 and miR-122 sensor inactive.
O=C(Nc1ccc(N2CCOCC2)c(Cl)c1)c1cccnc1 was read as esBAF inh inactive, MITF TRPM1 HTS inactive and miR-122 sensor inactive.
C[C@@H]1CN([C@@H](C)CO)S(=O)(=O)c2ccc(C3=CCCC3)cc2O[C@@H]1CN(C)C was read as esBAF inh inactive, HIV Env fusion inactive and miR-122 sensor inactive.
`C[C@H](CO)N1C[C@H](C)[C@@H](CN(C)S(=O)(=O)c2ccccc2)Oc2ccc(NC(=O)Nc3ccc4c(c3)OCO4)cc2CC1=O` gave esBAF inh inactive, HIV Env fusion inactive and miR-122 sensor inactive.
For O=C1CSC(=S)N1/N=C/c1cccnc1 the results were Wnt act 41, HIV Env fusion inactive and miR-122 sensor inactive.
COc1cccc(OCc2cc(C(=O)N(C)CCOc3ccc(C)cc3)no2)c1 was read as Wnt act inactive, esBAF inh 67, MITF TRPM1 HTS inactive, HIV Env fusion inactive and miR-122 sensor inactive.
CCC(=O)Nc1ccc2c(c1)Cc1cc(NC(=O)CC)ccc1-2 was read as Wnt act inactive, esBAF inh inactive, MITF TRPM1 HTS inactive, HIV Env fusion inactive and miR-122 sensor inactive.
For Cc1noc(C)c1NC(=O)N(C)C[C@H]1Oc2c(NS(=O)(=O)c3ccc(Cl)cc3)cccc2C(=O)N([C@H](C)CO)C[C@H]1C the results were esBAF inh inactive, HIV Env fusion inactive and miR-122 sensor inactive.
For Cc1n[nH]c(C)c1S(=O)(=O)N(CC(=O)Nc1ccc2c(c1)OCCO2)c1ccc(C(C)C)cc1 the results were Wnt act inactive, esBAF inh inactive, MITF TRPM1 HTS inactive, HIV Env fusion 59 and miR-122 sensor inactive.
O=C(Nc1ccc(Cl)cn1)c1ccccc1F was read as Wnt act 39, MITF TRPM1 HTS inactive, HIV Env fusion inactive and miR-122 sensor inactive.
O=C(c1ccc2oc(CCCc3ccccc3)nc2c1)N1CCCCC1CO (stereo unspecified) was read as Wnt act inactive, MITF TRPM1 HTS inactive, HIV Env fusion inactive and miR-122 sensor inactive.
For COc1cc(/C=N/Nc2nc3ccccc3o2)cc(OC)c1O the results were esBAF inh inactive, HIV Env fusion inactive and miR-122 sensor inactive.
CC(C)C(=O)N1CCC1(C)C(=O)Nc1cc(-c2ccccc2)nn1C (stereo unspecified) was read as Wnt act inactive, esBAF inh 50, HIV Env fusion inactive and miR-122 sensor inactive.
Screening O=C(/C=C/C=C/c1ccccc1)c1ccco1 returned Wnt act 39.6, esBAF inh inactive, MITF TRPM1 HTS inactive and HIV Env fusion inactive.
For Oc1ccc(-c2cccc(-c3ccc(O)cc3)n2)cc1 the results were Wnt act inactive, esBAF inh 47.6, HIV Env fusion inactive and miR-122 sensor inactive.
For C/C(=N\NC(=O)c1ccc(Cl)cc1)c1ccccn1 the results were Wnt act inactive, esBAF inh inactive and HIV Env fusion inactive.
Cc1ccc(NCC(=O)N/N=C\C(Br)=C\c2ccccc2)cc1 was read as Wnt act inactive, esBAF inh 54.6, MITF TRPM1 HTS inactive and miR-122 sensor inactive.
CO[C@@H](CN(C)C(=O)c1cnccn1)[C@H](C)CN([C@@H](C)CO)S(=O)(=O)c1ccc(F)cc1 was read as esBAF inh inactive.
Screening Oc1ccccc1/C=N/NC(=S)NC1CC2CC1C1C=CCC21 (stereo unspecified) returned Wnt act 48.6, esBAF inh 56.8, MITF TRPM1 HTS inactive, HIV Env fusion inactive and miR-122 sensor inactive.
Cc1cc(C)n2c(Nc3ccc4c(c3)OCCO4)c(-c3ccccc3)nc2n1 was read as Wnt act 40.9, esBAF inh inactive, HIV Env fusion inactive and miR-122 sensor inactive.
